Several values for one entry are separate records, joined by “and”; a condition that tells them apart may be missing. Equal values may be shown once. The panel holds about 79,000 compounds, 15% with a hit somewhere; the sample as a whole holds those more often. Unmarked numbers belong to inactive results. Activity calls are given as the source filed them. Cut-off read from the data, not from the text of the source: active = growth inhibition above about 70%; inactive = the rest.
Columns and labels:
[1] = NCI Yeast Anticancer Drug Screen. Data for the rad50 strain (AID 155);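 note: 0% = growth of vehicle-only cultures of the same strain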; settings: S. cerevisiae rad50 strain growth inhibition, stronger effect = higher value; at 50.0 µM unless noted
Method in brief: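 Cells are treated with compound, grown, and their growth is then scored against vehicle-only cultures of the same repair-deficient yeast strain.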

[2] = NCI Yeast Anticancer Drug Screen. Data for the mec2-1 strain (AID 157); settings: S. cerevisiae mec2-1 strain, stronger effect = higher value; at 50.0 µM unless noted
Method in brief: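 Each compound was tested on mec2-1 yeast, a strain altered in DNA damage repair or cell cycle control. Growth inhibition is reported relative to vehicle.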

[3] = NCI Yeast Anticancer Drug Screen. Data for the sgs1 mgt1 strain (AID 161);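 note: 0% = growth of cultures given vehicle only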; settings: S. cerevisiae sgs1 mgt1 strain, stronger effect = higher value; at 50.0 µM unless noted
Method in brief: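 Inhibition of yeast growth, normalised to vehicle-treated controls, is reported for a strain bearing genetic alterations in DNA damage repair.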

[4] = NCI Yeast Anticancer Drug Screen. Data for the cln2 rad14 strain (AID 165);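 note: 0% = growth equal to vehicle treated cultures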; settings: S. cerevisiae cln2 rad14 strain, stronger effect = higher value; at 50.0 µM unless noted
Method in brief: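 Test compounds were added to cln2 rad14 yeast cultures; inhibition of growth was then determined by comparison with vehicle treatment.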

[5] = NCI Yeast Anticancer Drug Screen. Data for the bub3 strain (AID 167); settings: S. cerevisiae bub3 mutant strain, stronger effect = higher value; at 50.0 µM unless noted
Method in brief: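 Part of a panel of yeast mutants defective in DNA damage repair or cell cycle regulation. Each strain is grown with compound, and inhibition is calculated relative to solvent-treated cultures.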

[6] = NCI Yeast Anticancer Drug Screen. Data for the mlh1 rad18 strain (AID 175); settings: S. cerevisiae mlh1 rad18 strain growth inhibition, stronger effect = higher value; at 50.0 µM unless noted
Method in brief: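 Inhibition values reflect reduced growth of mutant yeast versus vehicle-treated controls following compound exposure; the mutations affect DNA damage repair.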

| SMILES | growth inhibition [1] | growth inhibition [2] | growth inhibition [3] | growth inhibition [4] | growth inhibition [5] | growth inhibition [6] |
| --- | --- | --- | --- | --- | --- | --- |
| CC(=O)Nc1ccc(S(N)(=O)=O)cc1 | 16.6% and -34.8% | 15.6% and 8.55% | 16.1% and 21.3% | 12% and -4.55% | 1.75% and -3.65% | 13.6% and 37% |
| CC(C)(C)OC(=O)NCC(=O)NC1C/C(=N\O)c2sccc21 (stereo not drawn) | 17.4% | 5.8% | 11.3% | 15.6% | -5.35% | 39.5% |
| CCOC(=O)c1ccc(NC(=S)Nc2ncccc2C)cc1 | 15.8% | 11.4% | 42.5% | -3.3% | 34.3% | 21.2% |
| CCCCCC[N+]1([O-])CC[N+]([O-])(CCCCCC)CC1 (stereo not drawn) | -6.6% | -7.9% | -1.55% | -43.4% | 0.35% | 7.35% |
| CCCCCCn1ncc2c(N)ncnc21 | 10.4% | 6.85% | -1.3% | -4% | 29.8% | -1.3% |
| CCOC(=O)[C@]12C3C=CC(C3)C1C(=O)C1OC12 (stereo partly drawn) | -29% | -26.8% | -19.3% | -0.5% | -26.6% | -45.1% |
| N#CC(C(=S)Nc1ccccc1)=C1Nc2ccccc2N1 | 7.2% | -36.2% | -18.1% | -2.65% | -20.1% | -22.8% |
| O=C1c2ccccc2C(=O)N1C/C=C/CO | 11.5% | 8.75% | -1.45% | 7.6% | 0.95% | 1.15% |
| Cc1c(SC(Cl)(Cl)Cl)cc([N+](=O)[O-])c(N(C)C)c1[N+](=O)[O-] | 13.5% | 24.9% | 34.6% | -43.9% | 6.45% | 10% |
| c1ccc(-c2nc3ccccc3s2)cc1 | 25.2% and 18.6% | -22.4% and -0.5% | 24.1% and -17.9% | 23.8% and -20.2% | 8.55% and -4.35% | 40.4% and 2.6% |
| CCCCCCCCCCCCCCCCCn1nnnc1N | -8.3% | 11.6% | -7.3% | -9.95% | -12.3% | -11.4% |
| CC/C=N\N1C(N)=C(C#N)C(C#N)(C#N)C1CC (stereo not drawn) | 6.05% | 10.2% | -18.9% | 4.75% | -12.8% | -27.9% |
| CCC(O)c1ccc(OCc2ccccc2)c(OC)c1 (stereo not drawn) | 7.35% | -2.1% | 24.6% | -43.1% | -4.05% | 2.25% |
| CC(=O)CC(=O)N1CCc2ccccc21 | 3.8% | -14.9% | 3.8% | 2.55% | -19.6% | 1.1% |
| O=C1/C(=C/c2cccc(Cl)c2)CCCc2ccccc21 | 21.9% | 13.8% | 33.2% | 11.3% | 62.5% | 44.4% |
| C[N+]1(CCC(=O)c2ccccc2)CCOCC1 | 42% | 9.85% | 28.4% | 20.8% | 13.5% | 19.9% |
| COC1C(OC(=O)c2ccc(C)[nH]2)C(O)C(Oc2ccc3c(O)c(NC(=O)c4c[nH]c(C(=O)Nc5c(O)c6ccc(OC7OC(C)(C)C(OC)C(OC(=O)c8ccc(C)[nH]8)C7O)c(C)c6oc5=O)c4C)c(=O)oc3c2C)OC1(C)C (stereo not drawn) | 17% | 8.45% | 15.2% | 24.7% | 11.4% | 26.6% |
| CCC(=O)NC(Nc1ccccc1F)(C(F)(F)F)C(F)(F)F | -29.2% | -18.2% | -18.1% | -4% | -41.9% | -35.9% |
| CC/C=C/C(CC)(C(=O)OCC)C(=O)OCC | 5.45% | -15.8% | -6.7% | -2% | -16.3% | -20.1% |

| SMILES | growth inhibition [1] | growth inhibition [2] | growth inhibition [3] | growth inhibition [4] | growth inhibition [5] | growth inhibition [6] |
| --- | --- | --- | --- | --- | --- | --- |
| N#CCN1CCCCCC1 | -14.8% | -20.5% | -16.6% | 4.2% | -13.6% | 9.8% |
| CC(CC(=O)c1cccc2ccccc12)C(=O)O (stereo not drawn) | 19% | 3.3% | 2.85% | 0.55% | -10.7% | 24.3% |
| CC1CC(=O)Nc2nc3ccccc3n21 (stereo not drawn) | 7.15% | 6.65% | -25.2% | -44.9% | -21.8% | -28.8% |
| O=[N+]([O-])c1ccc(N(CCO)CCO)cc1 | 1.05% | -12.8% | -1.75% | 9.25% | -6.4% | -17.1% |
| CC1(C)N=C(Oc2cc(Cl)cc(Cl)c2)NC(=S)N1 | 11.8% | -8.3% | 24% | 21.2% | 7% | 24% |
| Nc1ccc(S(=O)(=O)Nc2cc(C(F)(F)F)cc(C(F)(F)F)c2)cc1 | 12.9% | 16.6% | 28.6% | 41.6% | 10.7% | 32% |
| COc1ccccc1N=C(N)N/N=C/c1c[nH]c2ccccc12 | 0.25% | -8.85% | -9.6% | 17% | 1.45% | 15.2% |
| CCN(CC(COc1ccc2c(c1)[n+]([O-])nc(N)[n+]2[O-])OC(C)=O)C(C)=O (stereo not drawn) | 42.9% | 38.3% | 41.5% | 40.1% | 25.4% | 41.3% |
| CN(C)/N=C/C=C1\N=C(c2ccccc2)OC1=O | 5.75% | -10.6% | -17.9% | -45.7% | -0.75% | -10.9% |
| O=C(/C=C/c1ccccc1)c1ccccc1 | -1.8% and -29.8% | 10.3% and -6.35% | -8.65% and -18.8% | -41% and -36.2% | 21.7% and 1.7% | 14.3% and -22.3% |
| CCOC(=O)CC/C=N/Nc1ccc([N+](=O)[O-])cc1[N+](=O)[O-] | 20.6% | -14% | 6.7% | -45.5% | 6.55% | 0% |
| CC1(C)CC[C@]2(C(=O)O)CC[C@]3(C)C(=CC[C@@H]4[C@@]5(C)CC[C@H](OC6OC(CO)C(O)C(O)C6O)C(C)(C)[C@@H]5CC[C@]43C)[C@@H]2C1 (stereo partly drawn) | 76.2% (active) | 74.8% (active) | 47.9% | 74.2% (active) | 82.4% (active) | 54.4% |
| Cc1ccc(N[P+](c2ccccc2)(c2ccccc2)c2ccccc2)cc1.[Cl][Fe]([Cl])([Cl])[Cl] | 44.1% | 3% | 22.9% | -8.4% | 11.7% | 12.6% |
| O.O.O=S(=O)(O)C(F)(F)F.[NH2-].[NH2-].[NH2-].[NH2-].[Ru+3] | -17.8% | 1.8% | -27% | -16.9% | -27.4% | -11.6% |
| Oc1ccccc1-c1cc(-c2ccccc2)nc(NCCCNc2nc(-c3ccccc3)cc(-c3ccccc3O)n2)n1 | -11.2% | 8% | -5.3% | -14.8% | 35% | 14.2% |
| COc1ccc(OC)c2[nH]c(=O)c(C)nc12 | 7.15% | 1.85% | 5.75% | -4.85% | 4.35% | -4.3% |
| OCC(O)C1OC(O)C(O)C(O)C1O (stereo not drawn) | 1.45% | -7.75% | -32.2% | -49.4% | -6.75% | 10.4% |
| Nc1nc(CCCCc2ccc(NC(=O)CBr)cc2)c(CCCCc2ccccc2)c(=O)[nH]1 | 27.6% | 11.3% | 34.7% | 24.8% | -3.1% | 11.4% |
| CCOCCOC(=O)COc1ccccc1 | 12.8% | 16.4% | 17.6% | 7% | -7.85% | 3.65% |

Source: PubChem BioAssay (NCI)
